Of roughly 8,800 targets only a part is listed; those with a hit were picked by preference. About 0.5% of all pairs of compound and target were hits. Unmarked numbers belong to inactive results.

UniProt Q9Y2E5, sequence (Q9Y2E5 whole entry, looked up): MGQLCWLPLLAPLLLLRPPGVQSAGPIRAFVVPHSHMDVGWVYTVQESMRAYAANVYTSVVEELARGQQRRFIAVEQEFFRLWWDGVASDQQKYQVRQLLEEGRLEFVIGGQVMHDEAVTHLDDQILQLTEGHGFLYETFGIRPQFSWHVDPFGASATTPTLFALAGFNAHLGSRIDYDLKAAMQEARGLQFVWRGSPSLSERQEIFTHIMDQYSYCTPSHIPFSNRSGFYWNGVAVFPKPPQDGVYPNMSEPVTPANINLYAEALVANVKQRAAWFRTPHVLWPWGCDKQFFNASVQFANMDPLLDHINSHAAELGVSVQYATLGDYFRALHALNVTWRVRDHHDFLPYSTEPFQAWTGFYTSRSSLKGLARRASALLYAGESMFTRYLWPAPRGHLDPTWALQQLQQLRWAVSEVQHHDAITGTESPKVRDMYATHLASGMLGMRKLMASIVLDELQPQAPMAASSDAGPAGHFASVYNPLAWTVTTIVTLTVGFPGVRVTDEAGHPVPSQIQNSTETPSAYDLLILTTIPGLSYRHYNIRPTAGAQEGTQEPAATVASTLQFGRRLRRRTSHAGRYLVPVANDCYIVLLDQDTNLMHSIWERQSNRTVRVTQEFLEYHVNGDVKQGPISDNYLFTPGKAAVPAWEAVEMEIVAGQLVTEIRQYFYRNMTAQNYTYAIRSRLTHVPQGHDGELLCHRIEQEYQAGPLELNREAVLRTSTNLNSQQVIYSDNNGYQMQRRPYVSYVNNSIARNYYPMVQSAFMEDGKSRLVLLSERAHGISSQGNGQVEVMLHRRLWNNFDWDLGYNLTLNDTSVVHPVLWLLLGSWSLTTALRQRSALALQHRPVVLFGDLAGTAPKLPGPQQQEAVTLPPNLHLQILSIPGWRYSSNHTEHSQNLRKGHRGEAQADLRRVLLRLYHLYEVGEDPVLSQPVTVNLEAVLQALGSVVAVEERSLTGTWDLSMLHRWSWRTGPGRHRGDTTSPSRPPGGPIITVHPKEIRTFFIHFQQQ
UniProt P48449, sequence (P48449 whole entry, looked up): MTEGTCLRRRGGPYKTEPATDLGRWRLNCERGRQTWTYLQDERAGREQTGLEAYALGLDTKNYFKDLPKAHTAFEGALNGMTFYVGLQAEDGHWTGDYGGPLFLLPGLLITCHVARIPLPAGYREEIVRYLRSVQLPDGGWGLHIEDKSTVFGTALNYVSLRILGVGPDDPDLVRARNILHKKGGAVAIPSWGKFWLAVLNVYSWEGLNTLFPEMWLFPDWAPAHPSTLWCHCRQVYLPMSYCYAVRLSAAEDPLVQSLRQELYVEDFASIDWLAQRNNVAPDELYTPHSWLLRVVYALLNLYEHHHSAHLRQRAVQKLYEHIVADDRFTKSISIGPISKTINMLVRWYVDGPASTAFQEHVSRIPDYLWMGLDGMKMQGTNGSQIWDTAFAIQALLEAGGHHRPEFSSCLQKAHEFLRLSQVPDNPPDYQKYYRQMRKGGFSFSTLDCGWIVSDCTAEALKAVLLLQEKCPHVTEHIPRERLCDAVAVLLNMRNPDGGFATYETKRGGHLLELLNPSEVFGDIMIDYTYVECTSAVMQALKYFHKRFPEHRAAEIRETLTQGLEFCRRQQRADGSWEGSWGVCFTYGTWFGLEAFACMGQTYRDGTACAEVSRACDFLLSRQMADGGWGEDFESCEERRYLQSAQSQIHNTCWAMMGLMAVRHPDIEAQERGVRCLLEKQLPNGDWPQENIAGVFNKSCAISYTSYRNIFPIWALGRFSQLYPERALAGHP
UniProt Q8WV92, sequence (Q8WV92 whole entry, looked up): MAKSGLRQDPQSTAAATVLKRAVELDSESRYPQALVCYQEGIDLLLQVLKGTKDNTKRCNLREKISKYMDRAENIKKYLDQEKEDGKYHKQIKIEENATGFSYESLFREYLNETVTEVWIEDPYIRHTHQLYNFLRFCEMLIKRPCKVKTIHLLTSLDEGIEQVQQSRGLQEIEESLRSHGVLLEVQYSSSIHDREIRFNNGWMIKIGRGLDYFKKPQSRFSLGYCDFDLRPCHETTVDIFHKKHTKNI
UniProt Q9BTT4, sequence (Q9BTT4 whole entry, looked up): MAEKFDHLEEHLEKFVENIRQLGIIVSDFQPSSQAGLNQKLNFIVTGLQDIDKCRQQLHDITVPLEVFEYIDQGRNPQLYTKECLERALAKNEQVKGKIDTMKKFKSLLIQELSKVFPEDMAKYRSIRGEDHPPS
UniProt Q2VIQ3, sequence (Q2VIQ3 whole entry, looked up): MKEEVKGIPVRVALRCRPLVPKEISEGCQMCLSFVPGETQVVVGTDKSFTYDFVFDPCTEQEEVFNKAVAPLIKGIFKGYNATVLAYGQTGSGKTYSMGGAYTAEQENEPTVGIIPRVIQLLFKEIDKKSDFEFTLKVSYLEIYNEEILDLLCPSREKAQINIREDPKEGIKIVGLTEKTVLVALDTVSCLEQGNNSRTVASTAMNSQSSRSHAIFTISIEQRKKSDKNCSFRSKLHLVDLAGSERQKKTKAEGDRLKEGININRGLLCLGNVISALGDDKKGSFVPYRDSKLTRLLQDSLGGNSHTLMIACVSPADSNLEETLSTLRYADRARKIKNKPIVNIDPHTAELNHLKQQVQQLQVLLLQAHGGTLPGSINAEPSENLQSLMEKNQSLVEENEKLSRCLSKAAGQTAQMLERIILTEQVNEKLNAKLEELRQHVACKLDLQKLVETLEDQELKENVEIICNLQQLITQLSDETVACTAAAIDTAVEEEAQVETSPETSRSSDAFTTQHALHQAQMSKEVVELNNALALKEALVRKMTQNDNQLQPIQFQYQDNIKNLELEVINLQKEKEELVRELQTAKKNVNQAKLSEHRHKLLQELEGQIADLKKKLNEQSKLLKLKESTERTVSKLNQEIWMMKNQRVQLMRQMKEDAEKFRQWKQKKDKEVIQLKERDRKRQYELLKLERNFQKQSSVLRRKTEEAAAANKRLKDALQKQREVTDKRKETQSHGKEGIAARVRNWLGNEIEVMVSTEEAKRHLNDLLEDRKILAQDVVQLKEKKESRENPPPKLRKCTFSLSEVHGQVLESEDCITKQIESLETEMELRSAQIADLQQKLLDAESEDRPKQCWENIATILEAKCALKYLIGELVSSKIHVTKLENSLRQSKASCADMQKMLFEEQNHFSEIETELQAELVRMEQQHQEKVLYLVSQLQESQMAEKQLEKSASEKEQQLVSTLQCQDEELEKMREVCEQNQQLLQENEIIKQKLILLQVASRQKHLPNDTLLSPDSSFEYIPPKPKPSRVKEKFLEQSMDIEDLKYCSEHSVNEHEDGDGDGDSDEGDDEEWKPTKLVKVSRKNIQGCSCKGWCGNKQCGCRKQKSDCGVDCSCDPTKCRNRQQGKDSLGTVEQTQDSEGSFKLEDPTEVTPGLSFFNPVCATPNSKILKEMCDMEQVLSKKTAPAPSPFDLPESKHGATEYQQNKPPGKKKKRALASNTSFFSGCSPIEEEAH
UniProt P27361, sequence (P27361 whole entry, looked up): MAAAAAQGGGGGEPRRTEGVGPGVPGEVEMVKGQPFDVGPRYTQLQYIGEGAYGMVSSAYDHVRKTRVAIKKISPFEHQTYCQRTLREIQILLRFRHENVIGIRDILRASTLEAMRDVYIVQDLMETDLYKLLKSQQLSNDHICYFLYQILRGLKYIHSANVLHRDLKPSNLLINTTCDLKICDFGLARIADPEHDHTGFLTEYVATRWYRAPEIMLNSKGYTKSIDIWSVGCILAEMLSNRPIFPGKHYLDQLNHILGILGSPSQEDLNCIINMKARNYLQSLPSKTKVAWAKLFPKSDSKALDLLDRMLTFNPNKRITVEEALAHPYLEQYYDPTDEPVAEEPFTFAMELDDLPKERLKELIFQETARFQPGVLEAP
UniProt Q71SY5, sequence (Q71SY5 whole entry, looked up): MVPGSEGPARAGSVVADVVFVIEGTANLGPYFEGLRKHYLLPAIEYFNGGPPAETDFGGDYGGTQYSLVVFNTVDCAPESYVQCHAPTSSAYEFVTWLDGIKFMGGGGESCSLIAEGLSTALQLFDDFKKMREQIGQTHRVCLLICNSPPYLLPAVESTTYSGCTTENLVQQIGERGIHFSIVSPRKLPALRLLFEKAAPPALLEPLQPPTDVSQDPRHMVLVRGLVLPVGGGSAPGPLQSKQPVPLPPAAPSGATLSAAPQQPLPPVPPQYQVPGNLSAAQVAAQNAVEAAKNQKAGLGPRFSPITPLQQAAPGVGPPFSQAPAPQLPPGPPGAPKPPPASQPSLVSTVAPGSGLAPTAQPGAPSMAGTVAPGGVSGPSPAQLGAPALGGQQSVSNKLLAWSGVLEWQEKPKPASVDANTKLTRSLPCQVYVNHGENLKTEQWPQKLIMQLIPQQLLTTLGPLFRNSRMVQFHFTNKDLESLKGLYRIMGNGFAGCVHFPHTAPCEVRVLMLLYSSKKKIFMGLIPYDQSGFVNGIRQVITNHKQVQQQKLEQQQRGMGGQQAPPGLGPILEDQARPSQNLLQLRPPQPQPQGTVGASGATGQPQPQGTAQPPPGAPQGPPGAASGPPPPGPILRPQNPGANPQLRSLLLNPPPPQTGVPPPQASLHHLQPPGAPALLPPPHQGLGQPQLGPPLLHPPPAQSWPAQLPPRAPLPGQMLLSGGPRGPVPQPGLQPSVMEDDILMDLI
UniProt Q16539, sequence (Q16539 whole entry, looked up): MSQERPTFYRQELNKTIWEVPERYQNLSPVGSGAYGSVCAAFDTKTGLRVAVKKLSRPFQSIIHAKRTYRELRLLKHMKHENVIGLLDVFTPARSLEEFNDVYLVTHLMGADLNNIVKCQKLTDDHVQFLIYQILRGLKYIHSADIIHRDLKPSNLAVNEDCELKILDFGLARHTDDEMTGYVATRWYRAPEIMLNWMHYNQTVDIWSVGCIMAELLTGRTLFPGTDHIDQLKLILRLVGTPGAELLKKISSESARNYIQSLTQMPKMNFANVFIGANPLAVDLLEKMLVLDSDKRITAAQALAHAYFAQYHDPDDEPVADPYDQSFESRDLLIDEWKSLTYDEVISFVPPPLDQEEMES
UniProt O15243, sequence (O15243 whole entry, looked up): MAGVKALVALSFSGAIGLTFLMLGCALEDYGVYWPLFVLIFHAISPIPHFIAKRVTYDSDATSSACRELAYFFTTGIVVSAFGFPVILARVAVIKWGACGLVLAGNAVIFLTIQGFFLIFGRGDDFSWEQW

Compound in one assay: CC1=C(C=C(C=C1)NC(=O)C2=CC(=CC=C2)C(C)(C)C#N)NC3=CC4=C(C=C3)N=CN(C4=O)C
The assay can be described thus: log2 fold change, soluble protein after heating vs DMSO (PISA); higher = thermal stabilisation; K562 lysate, 10 uM; active = over 0.2 and 3.5 SD of the protein, either way, in both replicates (recomputed). In outline: (§1)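 Soluble protein was defined as the supernatant remaining after 21,000xg for 90 min, following pooling of heated aliquots and adjustment to 0.5% NP-40 at 4°C. Before that, crude K562 extract at 1 mg/mL protein in PBS pH 7.4 with 1 mM MgCl2 was treated with 10 μM compound for 30 min and heated for 3 min across 48°C-58°C. Quantification used TMTpro 16plex LC-MS/MS with channel sums equalised, and values are log-two fold changes in thermal stability relative to solvent controls from duplicates.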
As for MCMBP isoform 2 (UniProt Q9BTE3), the log2 fold change was 0.063. Same read-out and setting: then MAP4K5 (UniProt Q9Y4K4), with 0; and MACO1 (UniProt Q8N5G2), with -0.023. Still for that read-out and setting: with LEPROT (UniProt O15243) the figure was 0.181; with KLHL12 isoform 2 (UniProt Q53G59), -0.066.

Regarding LSS (UniProt P48449), the log2 fold change is -0.003. For KIF4B (UniProt Q2VIQ3), the log2 fold change was 0.01. For MRPL27 (UniProt Q9P0M9), the log2 fold change is -0.028.

With MED25 isoform 3 (UniProt Q71SY5), the log2 fold change is 0.035.

As to MAP7D3 (UniProt Q8IWC1), the log2 fold change was 0.046. Same read-out and setting: then MITD1 (UniProt Q8WV92), with -0.059; and MED14 (UniProt O60244), with -0.019.

LIMK2 isoform 3 (UniProt P53671): the log2 fold change is 0.175. On the same count and under the same terms, then LAMP1 (UniProt P11279), with 0.022; and MAPK3 (UniProt P27361), with 0.026; and MRPL35 (UniProt Q9NZE8), with -0.032. As for MAN2B2 (UniProt Q9Y2E5), the log2 fold change was -0.013.

Regarding MAST2 (UniProt Q6P0Q8), the log2 fold change was 0.03.

MGST3 (UniProt O14880): the log2 fold change was 0.042. Still for that read-out and setting: with MAPK14 (UniProt Q16539) the figure was 0.88 (active); with LRRC7 (UniProt Q96NW7), -0.062. Still for that read-out and setting: with MIF4GD isoform 3 (UniProt A9UHW6) the figure was 0; with MME (UniProt P08473), 0.007; with MAP4K2 (UniProt Q12851), 0.058. For LIMK1 (UniProt P53667), the log2 fold change was -0.085. As for MCUB (UniProt Q9NWR8), the log2 fold change was 0.443 (active). Same read-out and setting: then METTL21A (UniProt Q8WXB1), with 0; and MINDY1 isoform 3 (UniProt Q8N5J2), with -0.034; and MAP4 isoform 5 (UniProt P27816), with 0.012.

For MAPKAPK3 (UniProt Q16644), the log2 fold change is 0.082. Still for that read-out and setting: with LPCAT1 (UniProt Q8NF37) the figure was 0.003. As to MANEA (UniProt Q5SRI9), the log2 fold change was 0.037.

MRPL30 isoform 2 (UniProt Q8TCC3): the log2 fold change is 0.02. Still for that read-out and setting: then KRIT1 (UniProt O00522), with 0.045; and LTN1 isoform 3 (UniProt O94822), with -0.018. Still for that read-out and setting: then MAPK8 isoform 3 (UniProt P45983), with 0.013; and MED10 (UniProt Q9BTT4), with 0.02; and MAP3K4 (UniProt Q9Y6R4), with -0.006.

Compound in the next assay: CC1=C(C=C(C=C1)NC(=O)C2=CC(=CC=C2)N(C)C)NC(=O)C3=CC=C(C=C3)O
The description is as above. In outline:
as §1
As for MCMBP isoform 2 (UniProt Q9BTE3), the log2 fold change is 0.12. For MAP4K5 (UniProt Q9Y4K4), the log2 fold change was 0.021. In the case of MACO1 (UniProt Q8N5G2), the log2 fold change was -0.002. Take LEPROT (UniProt O15243): the log2 fold change is 0.016.

Take KLHL12 isoform 2 (UniProt Q53G59): the log2 fold change is 0.

Regarding LSS (UniProt P48449), the log2 fold change is -0.04.

Regarding KIF4B (UniProt Q2VIQ3), the log2 fold change was 0.002. Still for that read-out and setting: then MRPL27 (UniProt Q9P0M9), with 0.1; and MED25 isoform 3 (UniProt Q71SY5), with 0.057; and MAP7D3 (UniProt Q8IWC1), with 0.087. The same measure, in the same setting: then MITD1 (UniProt Q8WV92), with 0.058. Still for that read-out and setting: then MED14 (UniProt O60244), with 0.013; and LIMK2 isoform 3 (UniProt P53671), with 0.013; and LAMP1 (UniProt P11279), with -0.04. Consider MAPK3 (UniProt P27361), for which the log2 fold change was -0.022.

Consider MRPL35 (UniProt Q9NZE8), for which the log2 fold change is 0.032. With MAN2B2 (UniProt Q9Y2E5), the log2 fold change was -0.024. For MAST2 (UniProt Q6P0Q8), the log2 fold change is 0.031. Same read-out and setting: with MGST3 (UniProt O14880) the figure was 0.006; with MAPK14 (UniProt Q16539), 0.455; with LRRC7 (UniProt Q96NW7), 0.09. As to MIF4GD isoform 3 (UniProt A9UHW6), the log2 fold change was -0.04. Turning to MME (UniProt P08473), the log2 fold change was -0.025.

In the case of MAP4K2 (UniProt Q12851), the log2 fold change was 0.209. On the same count and under the same terms, with LIMK1 (UniProt P53667) the figure was 0.059; with MCUB (UniProt Q9NWR8), 0.04; with METTL21A (UniProt Q8WXB1), 0.009. Still for that read-out and setting: with MINDY1 isoform 3 (UniProt Q8N5J2) the figure was 0.015. Same read-out and setting: then MAP4 isoform 5 (UniProt P27816), with 0.082; and MAPKAPK3 (UniProt Q16644), with 0.029; and LPCAT1 (UniProt Q8NF37), with -0.016. As to MANEA (UniProt Q5SRI9), the log2 fold change is 0.114.

Take MRPL30 isoform 2 (UniProt Q8TCC3): the log2 fold change is -0.006. Still for that read-out and setting: then KRIT1 (UniProt O00522), with -0.011; and LTN1 isoform 3 (UniProt O94822), with 0.075; and MAPK8 isoform 3 (UniProt P45983), with 0.047. As to MED10 (UniProt Q9BTT4), the log2 fold change is 0.074. The same measure, in the same setting: with MAP3K4 (UniProt Q9Y6R4) the figure was -0.001; with MAP4K4 isoform 6 (UniProt O95819), 0.002.

(Values after the supplement of paper PMC10849652.)
